Molecules are shown by their SMILES. Compounds without any hit were thinned out: in the full panel of roughly 83,000, 20% have a hit.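 Testing used 96-well plates and a 48-hour single-concentration exposure. Example: -40 means 40% of the starting cells died.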 Values without a mark were called inactive. Activity calls are given as the source filed them. Rule for the calls: active = growth percent below 10; inactive = the rest.

Test systems include DU-145 prostate; K-562 leukemia; MALME-3M melanoma; MDA-MB-231 breast; RXF 393 renal; SF-268 CNS; SF-295 CNS; SF-539 CNS; UACC-257 melanoma; M14 melanoma.
Holding throughout (assay): NCI-60 one-dose screen, 48 h (100 = growth as untreated, 0 = no growth, -100 = all killed)
Settings in all cases: 10 µM unless noted

As to `O=C1NC(=Nc2ccc(Cl)cc2)S/C1=C\c1cn(-c2ccccc2)nc1-c1ccccc1`, the growth was 89% in the assay with DU-145 prostate; 92.1% in the assay on K-562 leukemia; 83.8% with MALME-3M melanoma; 88.4% in the assay on MDA-MB-231 breast; 97% in the assay on RXF 393 renal; 84.5% in the assay with SF-268 CNS. The growth in the assay on SF-295 CNS was 94.5%; in the assay with SF-539 CNS, 81%; in the assay with UACC-257 melanoma it was 91.6%; with M14 melanoma it was 97.1%.
`O=C(Nc1cccc(C(F)(F)F)c1)Nc1cccc(C(F)(F)F)c1`: the growth in the assay on DU-145 prostate is 25%; in the assay on K-562 leukemia it was 11.5%; with MALME-3M melanoma, -17.1% (active); in the assay on MDA-MB-231 breast, -34.8% (active); in the assay on RXF 393 renal it was 22.7%; in the assay with SF-268 CNS, 22.7%. Besides, the growth is 4.86% (active) in the assay on SF-295 CNS, 19.5% with SF-539 CNS, -32.9% (active) in the assay on UACC-257 melanoma and 13% in the assay on M14 melanoma.
Take `Cc1cc(NCc2cc(Nc3ccnc4cc(Cl)ccc34)ccc2F)nc(N2CCN(c3ccccc3)CC2)n1`: the growth was 72.5% in the assay on DU-145 prostate; -0.109% (active) with K-562 leukemia; 84.4% in the assay on MALME-3M melanoma; 17.2% in the assay with MDA-MB-231 breast; 47.4% in the assay on RXF 393 renal; 65.3% in the assay on SF-268 CNS. Moreover, the growth in the assay on SF-295 CNS was 27.3%; in the assay on SF-539 CNS it was 61.9%; with UACC-257 melanoma, 73.7%; in the assay with M14 melanoma, 43.4%.
As for `COc1cc(N2C(=O)c3nccnc3C2=O)cc(OC)c1OC`, the growth with DU-145 prostate is 115%; with K-562 leukemia, 98.1%; with MALME-3M melanoma, 96%; with MDA-MB-231 breast, 93.1%; in the assay with RXF 393 renal, 126%; in the assay with SF-268 CNS it was 111%. Also, the growth in the assay with SF-295 CNS was 110%; in the assay with SF-539 CNS, 119%; in the assay with UACC-257 melanoma it was 105%; with M14 melanoma, 91.8%.
`COc1cc(/C=C/C(=O)c2c(C)nc3ccccc3c2C)ccc1OCCCN1CCN(C(=O)c2ccco2)CC1`: the growth in the assay with DU-145 prostate was 91.4%; with K-562 leukemia it was 59.7%; with MALME-3M melanoma it was 68.3%; in the assay on MDA-MB-231 breast, 75.3%; in the assay on RXF 393 renal it was 74%; with SF-268 CNS, 87.4%. Further, the growth in the assay on SF-295 CNS is 78.3%; in the assay with SF-539 CNS it was 93.3%; in the assay on UACC-257 melanoma it was 62.4%; in the assay with M14 melanoma it was 94.4%.
For `COc1cc(N=Nc2ccc(N)cc2)c(OC)cc1N=Nc1ccccc1.[Cl][Zn][Cl]`, the growth with DU-145 prostate is 118%; in the assay with K-562 leukemia, 104%; in the assay with MALME-3M melanoma it was 74.1%; with MDA-MB-231 breast, 84.6%; in the assay on RXF 393 renal it was 114%; in the assay on SF-268 CNS, 96.5%. In addition, the growth in the assay on SF-295 CNS was 116%; in the assay with SF-539 CNS, 87.9%; in the assay on UACC-257 melanoma it was 109%; with M14 melanoma, 101%.
In the case of `CCCCOc1nc2ccccc2cc1C1CNC(=O)c2ccccc2N1` (stereo not given), the growth is 10.7% in the assay on DU-145 prostate; 12.8% in the assay with K-562 leukemia; 45.6% with MALME-3M melanoma; 47.5% in the assay on MDA-MB-231 breast; -14.3% (active) in the assay on RXF 393 renal; 43.6% in the assay with SF-268 CNS. Also, the growth in the assay on SF-295 CNS was -5.68% (active); in the assay with SF-539 CNS, -25.5% (active); in the assay on UACC-257 melanoma, 57.2%; in the assay on M14 melanoma it was -23.1% (active).
Take `O=C(CSc1nccc(Nc2ccc(S(=O)(=O)Nc3nccs3)cc2)n1)c1ccc(F)cc1`: the growth was 105% with DU-145 prostate; 113% with K-562 leukemia; 103% in the assay on MALME-3M melanoma; 113% in the assay on MDA-MB-231 breast; 112% in the assay on RXF 393 renal; 105% with SF-268 CNS. Moreover, the growth is 103% in the assay with SF-295 CNS, 100% in the assay on SF-539 CNS, 96.5% in the assay with UACC-257 melanoma and 101% in the assay on M14 melanoma.
As to `FC(F)(F)c1cc(Nc2ccc3cc(OCCCN4CCOCC4)ccc3n2)ccc1Cl`, the growth with DU-145 prostate is 47.6%; with K-562 leukemia it was -27.3% (active); in the assay on MALME-3M melanoma, 47.4%; in the assay with MDA-MB-231 breast, -17.8% (active); in the assay with RXF 393 renal it was -0.217% (active); in the assay on SF-268 CNS it was 46.9%. The growth is -56.7% (active) in the assay with SF-295 CNS, -0.973% (active) in the assay on SF-539 CNS, 49.2% in the assay with UACC-257 melanoma and 19% with M14 melanoma.
As to `NS(=O)(=O)c1cnccc1Oc1cccc2cccnc12`, the growth in the assay on DU-145 prostate is 108%; with K-562 leukemia it was 82.4%; in the assay on MALME-3M melanoma it was 96%; with MDA-MB-231 breast it was 102%; with RXF 393 renal it was 104%; in the assay with SF-268 CNS it was 101%. The growth was 120% in the assay with SF-295 CNS, 88.3% with SF-539 CNS, 114% with UACC-257 melanoma and 98.8% in the assay on M14 melanoma.
With `COc1cc(C2CC(=O)Nc3c2c(C)nn3-c2nc3ccccc3[nH]2)c(OC)c2c1OCO2` (stereo not given), the growth was 88.5% with DU-145 prostate; 17.2% in the assay on K-562 leukemia; 73.9% in the assay with MALME-3M melanoma; 73.4% with MDA-MB-231 breast; 73.2% with RXF 393 renal; 71% with SF-268 CNS. In addition, the growth was 36.9% in the assay on SF-295 CNS, 78.4% in the assay with SF-539 CNS, 85.5% in the assay with UACC-257 melanoma and 52.1% in the assay with M14 melanoma.
In the case of `N#C/C(=C\c1ccc(Br)cc1)n1nnc2cc(F)c(F)cc21`, the growth was 15.6% with DU-145 prostate; 9.36% (active) in the assay on K-562 leukemia; 65.7% in the assay with MALME-3M melanoma; 15% in the assay with MDA-MB-231 breast; 2.12% (active) in the assay with RXF 393 renal; 33.8% in the assay on SF-268 CNS. Also, the growth in the assay with SF-295 CNS is 98.6%; in the assay on SF-539 CNS, -2.33% (active); with UACC-257 melanoma, 50.6%; in the assay with M14 melanoma it was 18.1%.

These data come from PubChem BioAssay (NCI).
